From PubChem BioAssay
miR-122 inh – miR-122 sensor activation | hit rate 0.14% among 340,000 | Huh7 psiCHECK-miR122 Renilla luciferase sensor, 48 h | activation, % at 12.5 µM;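 active = mean activation of 30% or more, with every replicate also reaching 30%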;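 note: higher luciferase signal means stronger suppression of miR-122 activity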
Of the large screens only hits and unclear results are named; the others gave an inactive call. The sample as a whole holds a higher share of hits than the screen did.

CCS(=O)(=O)Nc1ccc2c(c1)C(=O)N(C)C[C@@H](OC)[C@@H](C)CN[C@@H](C)CO2	none
COc1ccc(NC(=O)N(C)C[C@@H]2Oc3ncc(Br)cc3C(=O)N([C@H](C)CO)C[C@@H]2C)cc1	none
C[C@@H]1CN([C@H](C)CO)C(=O)c2cc(-c3cccc(C#N)c3)cnc2O[C@H]1CN(C)Cc1ccccc1	none
COc1cccc(-c2ccc3c(c2)O[C@@H](CN(C)CC2CC2)[C@@H](C)CN([C@H](C)CO)S3(=O)=O)c1	none
C[C@@H]1CN([C@@H](C)CO)C(=O)c2cc(C3=CCCCC3)cnc2O[C@H]1CN(C)Cc1cccc(F)c1	none
C[C@@H]1CN([C@H](C)CO)C(=O)c2cc(NC(=O)Nc3cccc4ccccc34)ccc2O[C@@H]1CN(C)C(=O)Nc1ccccc1	none
C[C@@H]1CN([C@@H](C)CO)C(=O)c2cc(NC(=O)Nc3cccc4ccccc34)ccc2O[C@@H](C)CCCCO[C@@H]1CN(C)CC1CCCCC1	miR-122 inh 34
C[C@H](CO)N1C[C@H](C)[C@@H](CN(C)Cc2ccccc2F)Oc2ncc(/C=C/c3ccccc3)cc2C1=O	none
CCCC(=O)Nc1ccc2c(c1)C(=O)N(C)C[C@@H](OC)[C@H](C)CN(CCC)[C@H](C)CO2	none
CCC(=O)Nc1ccc2c(c1)C(=O)N(C)C[C@@H](OC)[C@H](C)CN(Cc1ccccc1OC)[C@@H](C)CO2	none
COc1cccc(-c2ccc3c(c2)O[C@@H](CN(C)C(C)=O)[C@H](C)CN([C@H](C)CO)S3(=O)=O)c1	none
Cc1nn(C)cc1NC(=O)C[C@@H]1CC[C@@H]2[C@@H](COc3ccc(NC(=O)Nc4cccc(Cl)c4)cc3C(=O)N2C)O1	miR-122 inh 48
COCC#Cc1cnc2c(c1)C(=O)N([C@H](C)CO)C[C@H](C)[C@@H](CN(C)S(=O)(=O)c1cccc(OC)c1)O2	none
Cc1cccc(NC(=O)Nc2ccc3c(c2)C(=O)N(C)[C@H]2CC[C@@H](CC(=O)NCc4ccccc4Cl)O[C@H]2CO3)c1	miR-122 inh 37
C[C@@H]1CN([C@H](C)CO)S(=O)(=O)c2ccc(C3=CCCC3)cc2O[C@@H]1CN(C)C(=O)Cc1ccncc1	miR-122 inh 33
C[C@@H]1CN([C@@H](C)CO)C(=O)c2cc(NC(=O)NC3CCCCC3)ccc2O[C@@H]1CN(C)C(=O)Nc1ccc2c(c1)OCO2	miR-122 inh 32
COc1ccc(S(=O)(=O)N(C)C[C@H]2Oc3ccc(NC(=O)Nc4ccc(C(F)(F)F)cc4)cc3C(=O)N([C@H](C)CO)C[C@H]2C)cc1	none
C[C@H](CO)N1C[C@H](C)[C@H](CN(C)C(=O)c2ccccn2)Oc2ncc(-c3ccc(F)cc3)cc2C1=O	none
CCC(=O)N(C)C[C@H]1Oc2cc(-c3cccnc3)ccc2S(=O)(=O)N([C@@H](C)CO)C[C@@H]1C	none
Cc1noc(C)c1NC(=O)N(C)C[C@H]1Oc2cc(C#CCC(C)C)ccc2S(=O)(=O)N([C@@H](C)CO)C[C@@H]1C	none
C[C@H]1CN([C@@H](C)CO)C(=O)c2cccc(NC(=O)Nc3ccc(C(F)(F)F)cc3)c2O[C@@H]1CN(C)CC1CCCCC1	none
C[C@@H]1CN([C@H](C)CO)C(=O)c2cc(C#Cc3cccc(F)c3)cnc2O[C@@H]1CN(C)CC1CCOCC1	none
C[C@@H]1CCCCO[C@H](CN(C)CC2CCCCC2)[C@H](C)CN([C@@H](C)CO)C(=O)c2cc(NC(=O)Nc3ccc(C(F)(F)F)cc3)ccc2O1	miR-122 inh 32
COc1cccc(C#Cc2ccc3c(c2)O[C@@H](CN(C)C(=O)c2ccccn2)[C@@H](C)CN([C@@H](C)CO)S3(=O)=O)c1	none
C[C@@H]1CN([C@H](C)CO)C(=O)c2cc(C#CCc3ccccc3)cnc2O[C@H]1CN(C)Cc1cccc(C(=O)O)c1	none
COCC#Cc1ccc2c(c1)O[C@@H](CN(C)Cc1cncnc1)[C@H](C)CN([C@H](C)CO)S2(=O)=O	none
C/C=C/c1cnc2c(c1)C(=O)N([C@@H](C)CO)C[C@@H](C)[C@H](CN(C)C(=O)Nc1ccccc1F)O2	none
COCC#Cc1ccc2c(c1)O[C@@H](CN(C)Cc1cncnc1)[C@H](C)CN([C@@H](C)CO)S2(=O)=O	none
CC(C)(CNC(=S)NCCc1ccccc1)CNC(=S)NCCc1ccccc1	none
COC(=O)c1ccc(NS(=O)(=O)c2cc(C)ccc2OC)cc1	none
C[C@H](CO)N1C[C@H](C)[C@H](CN(C)S(C)(=O)=O)Oc2cc(Br)ccc2S1(=O)=O	none
Cc1ccc(-c2nc(C(Cl)Cl)c3ccccc3n2)cc1	miR-122 inh 61.4
C/C=C/c1ccc2c(c1)O[C@@H](CN(C)C(=O)Cc1ccccn1)[C@H](C)CN([C@H](C)CO)S2(=O)=O	none
C[C@@H]1CN([C@@H](C)CO)C(=O)c2cc(-c3cccc(F)c3)cnc2O[C@H]1CN(C)Cc1cncnc1	none
C/C=C/c1cnc2c(c1)C(=O)N([C@H](C)CO)C[C@H](C)[C@@H](CN(C)C(=O)c1cccnc1)O2	none
CCCNC(=O)N(C)C[C@@H]1Oc2cc(C#CCOC)ccc2S(=O)(=O)N([C@@H](C)CO)C[C@@H]1C	none
C[C@H](CO)N1C[C@H](C)[C@H](CN(C)CC2CCCCC2)Oc2ccc(NC(=O)Nc3ccc(C(F)(F)F)cc3)cc2C1=O	miR-122 inh 44
C[C@@H]1CN([C@H](C)CO)C(=O)c2cc(-c3ccccc3)cnc2O[C@H]1CN(C)C(=O)Nc1ccc2c(c1)OCO2	none
C[C@H](CO)N1C[C@H](C)[C@H](CN(C)Cc2ccccc2)Oc2ncc(-c3cncnc3)cc2C1=O	none
C[C@@H]1CN([C@H](C)CO)C(=O)c2cc(C#CCc3ccccc3)cnc2O[C@H]1CN(C)Cc1ccccn1	none
C[C@H]1CN([C@@H](C)CO)S(=O)(=O)c2ccc(C#Cc3ccc(F)cc3)cc2O[C@@H]1CN(C)S(=O)(=O)c1cn(C)cn1	none
O=S(=O)(Nc1ccncc1)c1ccc(Cl)cc1	none
C[C@H](CO)N1C[C@H](C)[C@H](CN(C)S(=O)(=O)c2ccccc2)Oc2ncc(C#Cc3ccccc3F)cc2C1=O	none
CCn1nc(C)cc1-c1nnc(Sc2ncc([N+](=O)[O-])s2)n1C	miR-122 inh 45
COc1cccc(-c2cnc3c(c2)C(=O)N([C@@H](C)CO)C[C@H](C)[C@@H](CN(C)C(=O)Nc2ccccc2F)O3)c1	none
C[C@@H]1CN([C@@H](C)CO)C(=O)c2cc(C#CCc3ccccc3)cnc2O[C@@H]1CN(C)CC1CCOCC1	none
CCC(=O)N(C)C[C@@H]1Oc2ncc(C#Cc3cccnc3)cc2C(=O)N([C@H](C)CO)C[C@@H]1C	none
O=c1c2ccccc2nc(/C=C/c2ccc([N+](=O)[O-])o2)n1CCCO	miR-122 inh 80
CC(C)C#Cc1ccc2c(c1)O[C@H](CN(C)C(=O)NC(C)C)[C@H](C)CN([C@H](C)CO)S2(=O)=O	none
CC(C)NC(=O)N(C)C[C@@H]1Oc2ncc(C3=CCCCC3)cc2C(=O)N([C@H](C)CO)C[C@H]1C	none
C[C@@H]1CN([C@@H](C)CO)S(=O)(=O)c2ccc(C#Cc3cccnc3)cc2O[C@H]1CN(C)C(=O)C1CC1	none
C[C@@H]1CCCCO[C@@H](CN(C)CC2CCCCC2)[C@@H](C)CN([C@@H](C)CO)C(=O)c2cc(NC(=O)Nc3cccc4ccccc34)ccc2O1	miR-122 inh 31
CCCC#Cc1cnc2c(c1)C(=O)N([C@H](C)CO)C[C@H](C)[C@H](CN(C)Cc1ccccc1F)O2	none
COc1ccccc1NC(=O)N(C)C[C@H]1Oc2ncc(C#CCC(C)C)cc2C(=O)N([C@H](C)CO)C[C@@H]1C	none
